From PubChem BioAssay (NCATS)
Inconclusive results are not listed. A call without a number means that no potency is given here. Active and inactive are the calls of the source. Calls come from the whole dose curve; as a rule, active = well fitted inhibition curve with a large enough effect; inconclusive = small, poorly fitted or top-dose-only effect; inactive = flat fitted curve, though single readings scatter.

These compounds were tested against Calcium and integrin-binding protein 1 (Homo sapiens) (UniProt Q99828) (assay: Primary qHTS for Identification of Calcium Integrin Binding Protein 1 (CIB1) Competitor (AID 1508620;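 note: GST tagged CIB1 binding a fluorescein labelled alphaIIb integrin peptide tracer; top concentration of the series differs between compounds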)). Details: CIB1-GST / FITC-alphaIIb peptide fluorescence polarization; series mostly up to 114 µM.
Calcium and integrin-binding protein 1 (Homo sapiens), sequence (Q99828 whole entry, looked up): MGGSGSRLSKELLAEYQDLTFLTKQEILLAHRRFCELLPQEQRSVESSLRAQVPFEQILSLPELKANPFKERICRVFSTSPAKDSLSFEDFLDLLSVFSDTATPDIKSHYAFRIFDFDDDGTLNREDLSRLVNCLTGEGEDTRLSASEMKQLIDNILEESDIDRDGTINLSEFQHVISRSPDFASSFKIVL
Summary of the method: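 Fluorescence polarization competition: CIB1-GST (1 uM final) preincubated with compound 15 min at room temperature, then FITC-labeled alphaIIb peptide (100 nM final) added for another 15 min. Polarization read at Ex 480/Em 540.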

Q: Which Potency does the source give for `O=S(=O)(c1ccc2c(c1)OCCO2)N1CCN(S(=O)(=O)c2cc(F)ccc2F)CC1` here?
A: inactive

Q: How did the Potency turn out when `COc1cc(C2Nc3ccccc3C(=O)N2Cc2ccccc2)ccc1OCc1ccc(NC(C)=O)cc1` (stereo not given) was run?
A: inactive

Q: Which Potency does the source give for `Cc1ccnc(NC(=S)N2CCN(c3ccc(C(F)(F)F)cc3)CC2)c1` here?
A: inactive

Q: For `COc1ccc(C2Nc3ccccc3C(=O)N2Cc2ccccc2)cc1COc1ccc(C)cc1` (stereo not given), which Potency is on record?
A: inactive

Q: `O=C1CCCC2=C1C(c1[nH]ncc1Cl)NC(=NCc1ccccn1)N2` (stereo not given) was tested. Which Potency did it give?
A: inactive

Q: With `Cc1ccc(NS(=O)(=O)c2cccc(Cl)c2)cc1C` as the compound, how does the Potency read?
A: inactive

Q: For `COc1ccc(C(=O)N(Cc2ccccc2)Cc2ccco2)c(O)c1`, which Potency is on record?
A: inactive

Q: For `O=C(NC1CCCc2c1cnn2-c1ccc(F)cc1F)c1ccc(C(=O)c2ccccc2)cc1` (stereo not given), which Potency is on record?
A: inactive

Q: How did the Potency turn out when `CCOC(=O)c1[nH]c2c(c1C)CCC(c1ccco1)C2` (stereo not given) was run?
A: inactive

Q: How did the Potency turn out when `Cc1ccnc(NC(=S)N2CCN(c3ccc(Br)cc3)CC2)c1` was run?
A: inactive

Q: Which Potency does the source give for `Cc1ccc(/C=C/C(=O)Nc2cccc([S+](=O)([O-])Nc3ccccc3F)c2)cc1` here?
A: inactive

Q: With `c1nc(NCc2ccc3c(c2)OCO3)c2cc(-c3ccc4c(c3)OCCO4)ccc2n1` as the compound, how does the Potency read?
A: inactive

Q: Which Potency does the source give for `CCc1nn2c(=O)cc(NC3CNC3)nc2s1` here?
A: inactive

Q: How did the Potency turn out when `Fc1cc(Nc2nc(-c3ccncc3)nc3ccccc23)ccc1-c1cc(F)c(F)c(F)c1` was run?
A: inactive

Q: `Cc1cc(C)nc(NC(=S)N2CCN(c3ccc([N+](=O)[O-])c4cccnc34)CC2)c1` was tested. Which Potency did it give?
A: inactive

Q: How did the Potency turn out when `Cc1cccc(-n2cnc3cc(C(=O)N4CCCCCC4)ccc32)c1` was run?
A: inactive

Q: Which Potency does the source give for `Nc1ccccc1OCCn1c(CCNC(=O)C2CCCCC2)nc2ccccc21` here?
A: inactive

Q: Which Potency does the source give for `Cn1c2cc(C#N)sc2c2cnn(Cc3ccccc3F)c(=O)c21` here?
A: inactive

Q: How did the Potency turn out when `COc1cccc(C2=Nn3c(nnc3-c3cccc(OC)c3)SC2)c1` was run?
A: inactive

Q: For `Cc1cnc(-c2ccccc2C(C)C)nc1NCC1CN(c2cccnc2)C1`, which Potency is on record?
A: inactive

Q: How did the Potency turn out when `Cc1cc(C)nc(NC(=S)N2CCN(Cc3c(F)cccc3Cl)CC2)c1` was run?
A: inactive

Q: For `CC(=O)NC1CCN(c2nc(-c3ccc(Br)cc3)cs2)CC1`, which Potency is on record?
A: inactive

Q: How did the Potency turn out when `COc1cc(-c2no[n+]([O-])c2C#N)cc(OC)c1OC` was run?
A: inactive

Q: With `c1ccc2[nH]c(-c3ccc(NCc4ccc5c(c4)OCCO5)cc3)nc2c1` as the compound, how does the Potency read?
A: inactive

Q: With `CC1=C(C(=O)NCc2ccccc2)C(c2ccccc2Br)N=C(Nc2nc3ccccc3o2)N1` (stereo not given) as the compound, how does the Potency read?
A: inactive

Q: For `CC(=O)Nc1sc2c(c1-c1ccc3nsnc3c1)CCNC2`, which Potency is on record?
A: inactive

Q: How did the Potency turn out when `COc1ccccc1-c1nnc(SCC#CCOC(=O)c2ccc(F)cc2)o1` was run?
A: inactive

Q: How did the Potency turn out when `COc1ccc(C2N(Cc3ccccc3)C(=O)c3ccccc3N2C)cc1COc1ccc(NC(C)=O)cc1` (stereo not given) was run?
A: inactive

Q: `COc1ccc(C2Nc3ccccc3C(=O)N2Cc2ccccn2)cc1COc1c(C)cccc1C` (stereo not given) was tested. Which Potency did it give?
A: inactive

Q: For `COc1cc(OC)cc(C2=Nn3c(nnc3-c3cccc(OC)c3)SC2)c1`, which Potency is on record?
A: inactive

Q: `O=C(O)c1ccc(O)c2ncc(NC3CCNCC3)cc12` was tested. Which Potency did it give?
A: inactive

Q: For `Cc1cc(C)nc(NC(=S)N2CCN(c3ccc(NS(C)(=O)=O)nn3)CC2)c1`, which Potency is on record?
A: inactive

Q: `FC(F)(F)c1ccccc1-c1nc(NCc2ccc(-c3ccc(Cl)cc3)cc2)c2ccccc2n1` was tested. Which Potency did it give?
A: inactive

Q: `COc1cccc(Nc2ccc(N3CCN(C(C)=O)CC3)cc2)c1OC` was tested. Which Potency did it give?
A: inactive

Q: How did the Potency turn out when `Cc1cc(NS(=O)(=O)c2ccc(NC(=O)Cc3ccc(Cl)c(Cl)c3)cc2)on1` was run?
A: inactive

Q: Which Potency does the source give for `Cc1ccc(N[S+](=O)([O-])c2cc3c(cc2Cl)CCC(=O)N3)cc1Br` here?
A: inactive

Q: How did the Potency turn out when `CN(Cc1ccc(-c2ccc(C#N)cc2)o1)c1ccc(N2CCN(C(=O)OC(C)(C)C)CC2)cc1` was run?
A: inactive

Q: Which Potency does the source give for `O=C(Nc1ccc2ccccc2c1)Nc1nnc(-c2ccc(F)cc2)s1` here?
A: inactive

Q: `CN1CCN(c2cccc(CNc3nn4c(=O)c5ccccc5nc4s3)c2)CC1` was tested. Which Potency did it give?
A: inactive

Q: How did the Potency turn out when `COc1ccc(C)cc1NC(=O)C(OC(=O)CNC(=O)c1ccccc1)c1ccccc1` (stereo not given) was run?
A: inactive
